Pf growth 48h: P. falciparum growth inhibition at 48 hours (one generation); AID 504832; P. falciparum luciferase growth in erythrocytes, 48 h; Potency, µM (top dose mostly 28.7 µM), hits mostly inhibitors; 5.9% of 310,000 active
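Luminescence readout; reporter = integrated firefly luciferase in P. falciparum. RBC culture at 2% hematocrit, 0.1% parasitemia final, 37 C/5% CO2; decreased signal taken as growth inhibition.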
Shiga toxin inh: blocks Shiga toxin action in Vero cells; inhibition, % at 38.7 µM; Vero cells, Shiga toxin protein synthesis inhibition reporter; 9.2% of 290,000 active; in the data active = inhibition mostly above about 28%, no sharp cut-off; inactive = mostly below about 43%
Pf growth 96h: inhibits malaria parasite growth, 96 h; P. falciparum luciferase reporter growth, 96 h; Potency, µM (highest dose often 28.7 µM), hits mostly inhibitors; 6.9% of 320,000 active
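Erythrocytes infected with luciferase-expressing P. falciparum were dispensed at 2% hematocrit and 0.05% parasitemia (final), then incubated with compounds 96 hours at 37 C in 5% CO2. Luminescence after detection reagent addition reported growth.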
Cycloheximide cs: counter-screen for Shiga toxin inhibitors: cycloheximide protein synthesis inhibition. cell reporter, cycloheximide protein synthesis inhibition counterscreen. max response, %. 12% of 300,000 active; in the data active = max response mostly above about 13%, no sharp cut-off; inactive = mostly below about 14%; note: read at 38.3 µM for the half of the compounds with a filed dose
Large screens that a line does not name were inactive; ! = a repeat was not active. Hits are enriched below; roughly 21% of the tested compounds scored in any of these assays. Unless noted, calls come from the whole dose curve; as a rule, active = well fitted inhibition curve with a large enough effect; inconclusive = small, poorly fitted or top-dose-only effect, or another doubt; inactive = no such curve, though single readings can be large or run the other way.

Cc1ccccc1C1C(=O)c2ccccc2C1=O	none
O=C(NCCS(=O)(=O)N1CCCCC1)c1ccccc1	none (no result: Shiga toxin inh, Cycloheximide cs)
Cc1cc(F)ccc1S(=O)(=O)N1CCCOC1CNC(=O)C(=O)NC1CC1 (configuration not stated)	none
CCOc1cc(C)c(S(=O)(=O)NC2CCCCC2)cc1C	none
O=C(COc1ccc2c(c1)OCO2)Nc1nccs1	Shiga toxin inh 58, Pf growth 96h inconclusive
Cc1ccc(C)c(S(=O)(=O)NC(C)C(=O)Nc2ccc(-c3nc4ccccc4s3)cc2)c1 (configuration not stated)	Shiga toxin inh 83, Cycloheximide cs 53
COc1ccc(C(=O)CSc2ccccc2C(=O)O)cc1	none
c1ccc(C2=Nc3ccccc3NC(c3ccccc3)C2)cc1 (configuration not stated)	Shiga toxin inh 126, Cycloheximide cs 36
COP(=O)(OC)c1nc(-c2ccc(C)cc2)oc1N1CCCCC1	none (no result: Pf growth 48h)
O=C(CSc1cn(Cc2ccccc2)c2ccccc12)Nc1nccs1	Shiga toxin inh 75.8, Pf growth 96h inconclusive, Cycloheximide cs 37.1 (no result: Pf growth 48h)
O=C(NCC1CCCO1)c1ccc(NC(=O)c2cc(F)c(F)cc2Cl)cc1 (configuration not stated)	Pf growth 96h inconclusive
CC(C)c1ccccc1	none (no result: Shiga toxin inh, Cycloheximide cs)
COc1ccc(CC(=O)OCC(=O)Nc2cccc(C(C)=O)c2)cc1OC	none (no result: Shiga toxin inh, Cycloheximide cs)
COc1ccc(-c2noc(C3CCCN(C(=O)c4ccccc4)C3)n2)cc1 (configuration not stated)	Shiga toxin inh 43, Cycloheximide cs 32
CCc1ccc2c(CN3CC=C(c4ccccc4)CC3)cc(=O)oc2c1	Pf growth 48h inconclusive, Pf growth 96h inconclusive
O=C(Nc1cccc(O)c1)c1cccc(C(=O)Nc2cccc(O)c2)c1	Pf growth 96h inconclusive
O=C(OCCCOC(=O)c1ccc(Br)o1)c1ccc(Br)o1	none (no result: Shiga toxin inh, Cycloheximide cs)
CC(=O)Nc1c(O)nc(SCC(=O)Nc2cccc(C)c2)[nH]c1=O	none (no result: Pf growth 48h)
O=C(CSc1cn(Cc2ccccc2)c2ccccc12)NCc1ccc(F)cc1	Pf growth 48h inconclusive, Pf growth 96h 9.28µM
COc1ccc(-c2noc(C3CCCN(C(=O)CCc4ccccc4)C3)n2)cc1 (configuration not stated)	Cycloheximide cs 14
Cn1c(=O)n(C)c2cc(NS(=O)(=O)c3ccc(Br)s3)ccc21	Pf growth 96h 9.28µM
CCc1noc(C)c1C(=O)Nc1ccc(Cl)c(S(=O)(=O)N2CCCCC2)c1	Pf growth 48h 9.3µM, Pf growth 96h inconclusive (no result: Shiga toxin inh, Cycloheximide cs)
CO/N=C/C(NC(=O)c1ccc(C(F)(F)F)cc1)C(=O)OC (configuration not stated)	Pf growth 96h inconclusive, Cycloheximide cs 23.2
CCOC(=O)c1ccc[n+](CC(=O)c2ccc(NC(=O)c3ccccc3)cc2)c1	Pf growth 96h inconclusive
O=C(Nc1ccc(Cl)cc1)C1CCN(C(=O)NC2CCCCC2)CC1	none
c1cncc(-c2nc3cc4ccccc4cc3[nH]2)c1	Shiga toxin inh 62, Cycloheximide cs 45
CN1CCN(C2CC(=O)N(Cc3ccc(N4CCCC4=O)cc3)C2=O)CC1 (configuration not stated)	none
CCc1ccc(CNCCc2c[nH]c3ccccc23)cc1	Pf growth 96h 7.4µM
CCN(CC)S(=O)(=O)c1ccc(C(=O)Nc2cc(C)on2)cc1	Pf growth 48h 12µM, Pf growth 96h 7.4µM
Cc1ccccc1NC(=S)c1ccc2ccccc2n1	Shiga toxin inh 96.6, Cycloheximide cs 47.7
COc1ccc(C(CCN)Cc2ccccc2)cc1 (configuration not stated)	Pf growth 48h inconclusive
CC(C)(C)OC(=O)N1CCC(CC2CC(c3cccc(Br)c3)=NO2)(C(=O)O)CC1 (configuration not stated)	Pf growth 96h inconclusive
Cc1cc(C)nc(/N=C(\NC(=O)C(C)(C)C)Nc2ccc(F)cc2)n1	none
Cc1cc(OCc2cc(C(=O)NCCN3CCCCC3CO)no2)cc(C)c1Cl (configuration not stated)	Pf growth 96h inconclusive
O=C(Nc1ccc2ccccc2c1)c1ccccc1F	Cycloheximide cs 24
Cc1ccc(C#CC[N+]2(C)CCCCC2)cc1	Pf growth 48h 6.6µM, Pf growth 96h 1.9µM
CCOC(=O)c1csc(-c2snnc2C)n1	none
CC(C)(C)C1=Nn2c(nnc2-c2ccccn2)SC1	Pf growth 96h 8.3µM (no result: Pf growth 48h)
c1ccc2c(c1)OCC(CNCC1COc3ccccc3O1)O2 (configuration not stated)	Pf growth 96h 0.21µM
CC(C)CNC(=O)C(=O)NNC(=O)c1ccco1	Pf growth 96h inconclusive
O=C(NNc1cc(N2CCOCC2)nc(N2CCOCC2)n1)c1ccc(Cl)c(Cl)c1	none
CC(C)(C)OC(=O)N1CC=C2C(C#N)=C(N)C(C#N)(C#N)[C@H](c3cccnc3)[C@H]2C1	none (no result: Pf growth 96h)
Nc1cc(N)nc(SCc2ccccc2)n1	Shiga toxin inh 53.2, Cycloheximide cs 40.8
CCN(CC)C(=O)c1ccc(NC(=O)C2=C(C)OCCS2)cc1	none
COc1cc(NC(=O)CSCC(=O)Nc2cccc(C(F)(F)F)c2)c(Cl)cc1Cl	Pf growth 48h inconclusive, Pf growth 96h 12µM
Cc1nn(C)cc1C(C(=O)NC1CCCCC1)N(C(=O)Cc1cccs1)c1ccc(Cl)cc1 (configuration not stated)	none
Cc1ccc(NC(=O)Nc2cccc(Cl)c2)c(C(=O)O)c1	Cycloheximide cs 24
CN(C)CCCNC(=O)c1cc(Br)ccc1O	none
CC(C)OCCCN(C)C1CCN(S(=O)(=O)c2ccc(-c3cc(C(F)(F)F)no3)s2)CC1	Pf growth 48h 11.7µM, Pf growth 96h inconclusive
Cn1c(CSCc2ccc(F)cc2)nnc1SCC(=O)Nc1nccs1	Pf growth 48h inconclusive (no result: Pf growth 96h)
COc1cc([C@@H]2[C@H]3CNCC=C3C(C#N)=C(N)C2(C#N)C#N)ccc1OC(C)C	Pf growth 48h 13µM
CCOc1cc(C(=O)N2CCC(CC3CC(c4cccc(Br)c4)=NO3)(C(=O)NCC3CCCCC3)CC2)cc(OCC)c1OCC (configuration not stated)	Pf growth 48h 0.37µM, Pf growth 96h inconclusive
O=c1cc(N2CCCCC2)c(-c2ccccc2)nn1Cc1ccc(Cl)cc1Cl	Pf growth 48h 2.1µM, Pf growth 96h inconclusive
Cc1ccc(OCc2nc(-c3ccc(Cl)cc3)n[nH]2)cc1	Shiga toxin inh 63.4, Cycloheximide cs 20.3
COc1ccc2c(c1)[C@@]13CCC=C[C@H]1[C@@H](C2)NCC3	Pf growth 48h 11.7µM (no result: Shiga toxin inh, Cycloheximide cs)
CC(C)[C@H](NC(=O)c1ccco1)C(=O)OCC(=O)NC12CC3CC(CC(C3)C1)C2	Shiga toxin inh 59, Cycloheximide cs 21
Cc1ccc(S(=O)(=O)NCCC(=O)NNC(=O)c2ccccc2O)cc1C	none (no result: Shiga toxin inh, Cycloheximide cs)
O=C(C1CCCC1)N1CCC(CC2CC(c3cccc(Br)c3)=NO2)(C(=O)NCC2CCCCC2)CC1 (configuration not stated)	Pf growth 48h inconclusive, Pf growth 96h inconclusive
C#CC[N+](C)(C)CCCCCCCCCC	Pf growth 48h 0.93µM, Pf growth 96h inconclusive
O=[N+]([O-])c1ccc(CNCCc2ccccc2)cc1	Pf growth 96h 13µM (no result: Shiga toxin inh)
Cn1c(=O)c2c(-c3ccccc3F)c3c(nc2n(C)c1=O)-c1ccccc1C3O (configuration not stated)	Pf growth 96h 0.233µM
CC(C)OC(=O)CSc1nnc(-c2ccc(Cl)cc2Cl)o1	none
OC(CNCCNc1ncccc1C(F)(F)F)Cn1ccc2ccccc21 (configuration not stated)	Pf growth 48h 1.47µM, Pf growth 96h 1.85µM
Cc1nn(-c2ccccc2)c(OC(=O)c2cccs2)c1S(=O)(=O)c1ccc([N+](=O)[O-])cc1	none (no result: Pf growth 96h)

Assay outcomes deposited in PubChem BioAssay by National Center for Advancing Translational Sciences (NCATS).
